Targets with a hit are over-represented here; the source holds about 7,900 in all. About 0.6% of all pairs of compound and target were hits. A number with no mark means an inactive call.
Experiments:
Test in all cases: log2 fold change, soluble protein after heating vs DMSO (PISA); higher = thermal stabilisation; K562 cells, 10 uM, 30 min; active = over 0.2 and 3.5 SD of the protein, either way, in both replicates (recomputed)
erlotinib = compound: C#Cc1cccc(Nc2ncnc3cc(OCCOC)c(OCCOC)cc23)c1 [erlotinib]
Procedure, shortened: (§1)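 K562 cells at 2×10^6 cells/mL were exposed to 10 μM compound for 30 min, then aliquots were heated for 3 min across 48°C-58°C, pooled, and extracted in PBS containing 0.5% NP-40 at 4°C. The supernatant after 21,000xg for 90 min was taken as soluble protein and measured by TMTpro 16plex LC-MS/MS with channel sums equalised. Thermal stability is reported relative to control samples, with values from duplicates. Fold changes are given on a log2 scale.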

[1] = compound: C/C(=N\NC(=O)C1=CC(=CC=C1)S(=O)(=O)N2CCOCC2)/C3=C(C=CC(=C3)Cl)O
Procedure, shortened: as §1

[2] = compound: C1=CC(=C(C=C1Cl)C2=NC3=NC=CN=C3C(=N2)NC4=CC=NC=C4)F
Procedure, shortened: as §1

[3] = compound: C1=CC(=CC=C1C2=NC3=C(N2)C=C(C=C3)C(=O)N)OC4=CC=C(C=C4)Cl
Procedure, shortened: as §1

[4] = compound: C1=CC2=C(C=CC(=C2)/C=C\3/C(=O)NC(=NCC4=CC=CS4)S3)N=C1
Procedure, shortened: as §1

[5] = compound: C1=CC2=NC=CN=C2C=C1/C=C/3\C(=O)NC(=O)S3
Procedure, shortened: as §1

[6] = compound: C1=CC=C(C=C1)C2=NC(=C(N2)C3=CC=NC=C3)C4=CC(=C(C=C4)Cl)O
Procedure, shortened: as §1

[7] = compound: C1=CC=C2C(=C1)C3=NNC4=CC=CC(=C43)C2=O
Procedure, shortened: as §1

[8] = compound: C1CCN(C1)C(=O)NC2=CC=CC(=C2)NC3=NC=C(C(=N3)NCCC4=CN=CN4)Br
Procedure, shortened: as §1

[9] = compound: C1CN(CCC1(CC2=CC=C(C=C2)Cl)N)C3=NC=NC4=C3C=CN4
Procedure, shortened: as §1

IRAK-1-4 Inhibitor I = compound: C1COCCN1CCN2C3=CC=CC=C3N=C2NC(=O)C4=CC(=CC=C4)[N+](=O)[O-] [IRAK-1-4 Inhibitor I]
Procedure, shortened: as §1

ibrutinib = compound: C=CC(=O)N1CCC[C@@H](n2nc(-c3ccc(Oc4ccccc4)cc3)c3c(N)ncnc32)C1 [ibrutinib]
Procedure, shortened: as §1

[10] = compound: CC(=O)c1cnc2ccc(-c3cc(Cl)c(O)c(Cl)c3)nc2c1N[C@H]1CC[C@H](CN(C)C)CC1
Procedure, shortened: as §1

ralimetinib = compound: CC(C)(C)Cn1c(N)nc2ccc(-c3[nH]c(C(C)(C)C)nc3-c3ccc(F)cc3)nc21 [ralimetinib]
Procedure, shortened: as §1

[11] = compound: CC(C)(O)CC(=O)NCCn1ccc2ncnc(Nc3ccc(Oc4cccc(C(F)(F)F)c4)c(Cl)c3)c21
Procedure, shortened: as §1

[12] = compound: CC(C)C1=C2N=C(C=C(N2N=C1)NCC3=CC=CC=C3)NCCCCCCN
Procedure, shortened: as §1

[13] = compound: CC(C)C[C@@H](C=O)NC(=O)[C@H](CC(C)C)NC(=O)[C@H](CC(C)C)NC(=O)OCc1ccccc1
Procedure, shortened: as §1

pinometostat = compound: CC(C)N(C[C@H]1O[C@@H](n2cnc3c(N)ncnc32)[C@H](O)[C@@H]1O)[C@H]1C[C@@H](CCc2nc3cc(C(C)(C)C)ccc3[nH]2)C1 [pinometostat]
Procedure, shortened: as §1

[14] = compound: CC1=C(C(CC(=O)N1)C2=CC=C(C=C2)C(F)(F)F)C(=O)NC3=C(C=C4C(=C3)C=NN4)F
Procedure, shortened: as §1

[15] = compound: CC1=C(C2=C(C=C1)C(=O)C3=CC=CC=C3N2CCCN)C
Procedure, shortened: as §1

UniProt Q6N075, sequence (Q6N075 whole entry, looked up): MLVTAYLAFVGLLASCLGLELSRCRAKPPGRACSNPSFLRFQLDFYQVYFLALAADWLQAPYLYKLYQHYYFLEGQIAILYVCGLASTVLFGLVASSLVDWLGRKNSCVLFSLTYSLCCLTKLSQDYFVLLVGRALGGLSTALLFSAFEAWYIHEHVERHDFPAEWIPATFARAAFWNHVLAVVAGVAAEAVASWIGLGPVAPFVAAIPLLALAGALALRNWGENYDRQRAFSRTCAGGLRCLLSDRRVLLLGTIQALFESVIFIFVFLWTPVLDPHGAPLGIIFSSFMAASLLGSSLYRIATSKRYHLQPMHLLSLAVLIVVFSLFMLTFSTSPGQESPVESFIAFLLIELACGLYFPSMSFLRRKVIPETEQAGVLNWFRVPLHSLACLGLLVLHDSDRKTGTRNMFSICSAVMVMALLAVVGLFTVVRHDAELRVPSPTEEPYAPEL
UniProt A8MWY0, sequence (A8MWY0 whole entry, looked up): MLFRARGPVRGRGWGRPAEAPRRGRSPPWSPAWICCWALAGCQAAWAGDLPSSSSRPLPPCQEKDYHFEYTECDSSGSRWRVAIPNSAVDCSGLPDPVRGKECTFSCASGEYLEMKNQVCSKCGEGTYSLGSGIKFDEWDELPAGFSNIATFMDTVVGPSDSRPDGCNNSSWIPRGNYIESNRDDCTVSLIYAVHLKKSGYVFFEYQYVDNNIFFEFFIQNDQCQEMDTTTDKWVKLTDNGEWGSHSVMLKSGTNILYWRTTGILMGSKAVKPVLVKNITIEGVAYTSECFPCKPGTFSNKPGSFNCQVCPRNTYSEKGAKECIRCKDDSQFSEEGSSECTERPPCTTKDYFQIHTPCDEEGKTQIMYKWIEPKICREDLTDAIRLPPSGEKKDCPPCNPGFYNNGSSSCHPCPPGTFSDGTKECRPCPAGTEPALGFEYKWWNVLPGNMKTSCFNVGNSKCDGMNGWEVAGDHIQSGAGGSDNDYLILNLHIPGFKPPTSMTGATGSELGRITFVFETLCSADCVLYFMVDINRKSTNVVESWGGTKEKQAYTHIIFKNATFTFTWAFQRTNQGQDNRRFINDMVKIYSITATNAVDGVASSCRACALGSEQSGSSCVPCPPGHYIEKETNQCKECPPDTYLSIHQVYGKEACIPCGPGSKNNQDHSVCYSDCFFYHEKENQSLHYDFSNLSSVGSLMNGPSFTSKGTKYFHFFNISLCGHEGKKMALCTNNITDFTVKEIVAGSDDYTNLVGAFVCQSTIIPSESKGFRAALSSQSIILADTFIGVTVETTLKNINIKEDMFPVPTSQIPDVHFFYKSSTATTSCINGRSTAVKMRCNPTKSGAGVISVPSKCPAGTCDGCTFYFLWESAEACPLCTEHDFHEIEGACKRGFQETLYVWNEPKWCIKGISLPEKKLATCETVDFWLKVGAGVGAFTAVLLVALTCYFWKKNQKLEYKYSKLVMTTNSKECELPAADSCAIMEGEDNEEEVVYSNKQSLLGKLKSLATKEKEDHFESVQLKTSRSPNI
UniProt Q8IYU8, sequence (Q8IYU8 whole entry, looked up): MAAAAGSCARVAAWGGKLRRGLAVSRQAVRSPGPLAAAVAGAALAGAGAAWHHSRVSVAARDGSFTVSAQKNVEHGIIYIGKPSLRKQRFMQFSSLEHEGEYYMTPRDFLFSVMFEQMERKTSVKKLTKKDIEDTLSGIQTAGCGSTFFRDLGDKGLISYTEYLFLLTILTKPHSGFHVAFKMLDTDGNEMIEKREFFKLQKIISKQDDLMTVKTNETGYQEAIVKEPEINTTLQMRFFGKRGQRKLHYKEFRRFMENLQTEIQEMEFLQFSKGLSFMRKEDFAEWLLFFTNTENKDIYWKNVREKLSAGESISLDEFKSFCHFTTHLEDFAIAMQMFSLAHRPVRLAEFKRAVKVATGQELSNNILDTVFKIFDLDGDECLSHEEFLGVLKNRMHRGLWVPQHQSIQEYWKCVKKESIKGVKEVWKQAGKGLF
UniProt P49441, sequence (P49441 whole entry, looked up): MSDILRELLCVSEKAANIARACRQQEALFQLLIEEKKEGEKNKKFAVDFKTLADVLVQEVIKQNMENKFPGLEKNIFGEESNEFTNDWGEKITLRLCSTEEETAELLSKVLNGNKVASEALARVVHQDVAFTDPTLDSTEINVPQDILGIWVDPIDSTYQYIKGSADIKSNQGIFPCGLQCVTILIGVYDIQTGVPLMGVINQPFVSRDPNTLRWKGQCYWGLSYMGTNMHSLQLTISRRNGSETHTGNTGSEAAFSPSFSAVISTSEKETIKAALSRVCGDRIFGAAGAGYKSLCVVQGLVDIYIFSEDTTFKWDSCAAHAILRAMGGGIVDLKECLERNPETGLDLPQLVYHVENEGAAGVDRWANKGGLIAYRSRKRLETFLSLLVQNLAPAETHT
UniProt Q9Y383, sequence (Q9Y383 whole entry, looked up): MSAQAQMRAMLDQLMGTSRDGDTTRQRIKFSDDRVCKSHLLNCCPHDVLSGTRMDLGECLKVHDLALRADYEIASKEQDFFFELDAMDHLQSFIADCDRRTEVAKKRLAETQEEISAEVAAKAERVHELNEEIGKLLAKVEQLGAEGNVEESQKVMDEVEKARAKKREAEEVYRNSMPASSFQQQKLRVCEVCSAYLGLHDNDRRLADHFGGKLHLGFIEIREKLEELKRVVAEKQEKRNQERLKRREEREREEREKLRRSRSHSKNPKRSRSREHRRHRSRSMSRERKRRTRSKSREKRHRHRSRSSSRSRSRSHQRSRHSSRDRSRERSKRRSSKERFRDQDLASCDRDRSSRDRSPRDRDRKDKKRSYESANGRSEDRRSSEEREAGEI
UniProt Q9Y496, sequence (Q9Y496 whole entry, looked up): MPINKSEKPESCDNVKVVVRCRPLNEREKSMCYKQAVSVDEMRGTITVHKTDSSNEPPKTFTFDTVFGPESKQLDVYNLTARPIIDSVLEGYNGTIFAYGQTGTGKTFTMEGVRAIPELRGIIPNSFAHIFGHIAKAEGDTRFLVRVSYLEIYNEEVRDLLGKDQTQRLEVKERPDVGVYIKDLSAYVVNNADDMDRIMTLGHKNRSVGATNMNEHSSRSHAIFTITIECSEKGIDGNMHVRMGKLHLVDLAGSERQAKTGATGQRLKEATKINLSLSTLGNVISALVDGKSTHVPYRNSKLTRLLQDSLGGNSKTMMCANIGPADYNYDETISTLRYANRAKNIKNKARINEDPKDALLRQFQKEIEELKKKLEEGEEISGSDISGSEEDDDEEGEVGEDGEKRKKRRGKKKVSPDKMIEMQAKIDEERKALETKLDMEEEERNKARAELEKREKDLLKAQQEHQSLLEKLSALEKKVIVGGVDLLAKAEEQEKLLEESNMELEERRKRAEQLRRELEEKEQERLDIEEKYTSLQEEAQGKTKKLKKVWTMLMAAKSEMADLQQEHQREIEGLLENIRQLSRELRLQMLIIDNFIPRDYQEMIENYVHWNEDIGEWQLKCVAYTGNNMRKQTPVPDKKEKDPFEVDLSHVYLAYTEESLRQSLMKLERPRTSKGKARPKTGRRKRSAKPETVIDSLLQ
UniProt P49006, sequence (P49006 whole entry, looked up): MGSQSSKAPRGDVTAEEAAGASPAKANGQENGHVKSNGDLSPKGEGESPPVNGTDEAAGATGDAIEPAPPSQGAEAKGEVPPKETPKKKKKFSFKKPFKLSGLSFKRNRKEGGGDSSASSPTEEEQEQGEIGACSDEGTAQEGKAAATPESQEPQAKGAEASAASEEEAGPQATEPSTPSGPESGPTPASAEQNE
UniProt Q4G0J3, sequence (Q4G0J3 whole entry, looked up): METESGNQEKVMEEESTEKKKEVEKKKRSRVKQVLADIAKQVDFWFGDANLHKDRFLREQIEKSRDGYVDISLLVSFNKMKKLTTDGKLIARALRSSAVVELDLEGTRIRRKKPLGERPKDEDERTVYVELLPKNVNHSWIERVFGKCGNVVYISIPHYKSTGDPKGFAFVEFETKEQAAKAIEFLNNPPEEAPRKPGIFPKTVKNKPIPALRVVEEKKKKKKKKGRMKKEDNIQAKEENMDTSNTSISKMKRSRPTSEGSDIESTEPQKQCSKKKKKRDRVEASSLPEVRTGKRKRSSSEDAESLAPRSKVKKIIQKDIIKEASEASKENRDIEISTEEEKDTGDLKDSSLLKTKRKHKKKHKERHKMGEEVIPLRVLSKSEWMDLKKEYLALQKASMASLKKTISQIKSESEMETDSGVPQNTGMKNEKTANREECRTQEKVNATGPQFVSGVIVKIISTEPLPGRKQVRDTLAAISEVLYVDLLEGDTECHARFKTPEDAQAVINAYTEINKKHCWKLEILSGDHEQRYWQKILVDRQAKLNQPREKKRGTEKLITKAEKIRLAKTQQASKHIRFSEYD
UniProt Q13123, sequence (Q13123 whole entry, looked up): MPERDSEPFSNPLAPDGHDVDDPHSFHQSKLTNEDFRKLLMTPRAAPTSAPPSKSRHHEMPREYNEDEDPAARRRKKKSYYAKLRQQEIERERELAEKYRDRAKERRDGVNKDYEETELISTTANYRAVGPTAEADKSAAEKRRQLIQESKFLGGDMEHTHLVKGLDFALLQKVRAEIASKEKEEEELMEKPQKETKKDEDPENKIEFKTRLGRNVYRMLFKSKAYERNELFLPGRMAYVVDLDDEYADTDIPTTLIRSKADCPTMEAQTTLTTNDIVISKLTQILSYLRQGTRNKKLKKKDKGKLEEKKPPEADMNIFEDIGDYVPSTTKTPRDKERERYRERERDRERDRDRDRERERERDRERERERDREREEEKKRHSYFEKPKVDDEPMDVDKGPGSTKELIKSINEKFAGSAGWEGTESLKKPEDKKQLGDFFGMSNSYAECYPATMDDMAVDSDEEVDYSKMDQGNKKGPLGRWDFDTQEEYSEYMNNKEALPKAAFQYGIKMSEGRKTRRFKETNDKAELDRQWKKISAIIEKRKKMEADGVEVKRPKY
UniProt P14174, sequence (P14174 whole entry, looked up): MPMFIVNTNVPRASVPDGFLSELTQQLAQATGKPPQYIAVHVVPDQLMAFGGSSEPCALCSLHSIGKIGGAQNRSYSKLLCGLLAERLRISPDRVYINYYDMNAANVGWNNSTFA

Target | log2 fold change (erlotinib) | log2 fold change [1] | log2 fold change [2] | log2 fold change [3] | log2 fold change [4] | log2 fold change [5] | log2 fold change [6] | log2 fold change [7] | log2 fold change [8] | log2 fold change [9] | log2 fold change (IRAK-1-4 Inhibitor I) | log2 fold change (ibrutinib) | log2 fold change [10] | log2 fold change (ralimetinib) | log2 fold change [11] | log2 fold change [12] | log2 fold change [13] | log2 fold change (pinometostat) | log2 fold change [14] | log2 fold change [15]
IPO7 (UniProt O95373) | -0.015 | 0.078 | 0.034 | -0.003 | 0.01 | 0.056 | 0.026 | -0.019 | -0.004 | -0.05 | 0 | -0.063 | -0.021 | 0.032 | -0.153 | -0.309 (active) | -0.069 | 0.012 | 0 | -0.221 (active)
MAP2K1 (UniProt Q02750) | -0.012 | 0.001 | 0.037 | -0.001 | 0.074 | 0.014 | -0.028 | -0.005 | -0.002 | -0.003 | 0.047 | -0.016 | -0.349 (active) | 0.004 | -0.066 | 0.023 | 0.015 | -0.061 | 0.008 | 0.026
IK (UniProt Q13123) | 0.049 | 0 | -0.069 | 0 | 0.055 | -0.022 | -0.016 | -0.11 | -0.004 | -0.065 | -0.139 | -0.067 | -0.06 | -0.007 | 0.054 | 0.031 | 0.239 | 0.038 | 0.022 | 0.148
MICU2 (UniProt Q8IYU8) | -0.013 | -0.013 | -0.06 | -0.002 | -0.038 | -0.015 | 0.103 | 0.018 | 0.045 | -0.042 | -0.039 | -0.001 | -0.026 | -0.05 | -0.12 | -0.292 | 0.128 | 0.211 | 0.072 | 0.136
INPP1 (UniProt P49441) | 0.014 | 0.006 | 0.073 | 0.059 | 0.042 | -0.01 | 0.005 | 0.044 | 0.01 | -0.101 | -0.001 | 0.023 | -0.003 | -0.108 | -0.039 | 0.016 | -0.007 | -0.054 | -0.072 | -0.03
JMJD6 isoform 3 (UniProt Q6NYC1) | -0.009 | 0.011 | 0.039 | 0.044 | 0.051 | 0.03 | 0.107 | -0.037 | -0.007 | 0.181 | -0.02 | -0.011 | -0.049 | -0.065 | 0.019 | -0.041 | 0.004 | -0.016 | 0.013 | 0.102
LARP7 isoform 3 (UniProt Q4G0J3) | 0.01 | 0.119 | 0.022 | 0.034 | 0.06 | 0.023 | 0.025 | -0.055 | -0.052 | 0.045 | -0.061 | 0.031 | 0.063 | 0.111 | 0.021 | -0.246 | -0.057 | 0.05 | -0.063 | -0.383 (active)
MARCKSL1 (UniProt P49006) | -0.001 | 0.072 | -0.047 | -0.02 | -0.031 | -0.039 | -0.015 | -0.063 | -0.005 | 0.039 | 0.041 | 0 | -0.039 | -0.069 | 0.106 | 0.006 | -0.034 | -0.017 | -0.031 | 0.028
KIF3A (UniProt Q9Y496) | -0.222 | -0.06 | -0.069 | -0.122 | -0.049 | 0.034 | -0.062 | -0.025 | -0.011 | -0.067 | 0.04 | -0.016 | 0.034 | 0.085 | -0.151 | -0.336 | -0.065 | 0.051 | 0.087 | -0.081
MAGEA9 (UniProt P43362) | 0.05 | 0.032 | 0.001 | 0.076 | -0.07 | 0.074 | -0.021 | -0.058 | -0.191 | 0.018 | 0.008 | -0.094 | 0.101 | 0 | 0.031 | -0.256 | 0.087 | 0.009 | 0.057 | -0.49 (active)
KIAA1324L (UniProt A8MWY0) | 0.036 | -0.077 | 0.003 | 0.05 | 0.092 | -0.068 | 0.003 | -0.042 | -0.03 | 0.064 | 0.027 | -0.056 | -0.052 | -0.024 | -0.038 | 0.024 | 0 | -0.008 | 0.034 | -0.037
LARP1 (UniProt Q6PKG0) | -0.051 | 0.002 | -0.11 | 0.085 | -0.025 | -0.001 | -0.081 | -0.067 | 0.046 | -0.172 | -0.131 | 0.009 | -0.059 | 0.031 | 0 | -0.088 | 0.036 | 0.109 | 0.021 | -0.303 (active)
LUC7L2 (UniProt Q9Y383) | -0.001 | 0.122 | 0.013 | 0.098 | -0.218 | -0.031 | 0.008 | -0.143 | -0.03 | -0.072 | -0.207 | -0.026 | -0.646 (active) | 0.111 | 0.031 | -0.134 | -0.04 | -0.048 | 0.009 | -0.037
MFSD5 isoform 2 (UniProt Q6N075) | 0.147 | 0.057 | 0.041 | 0.115 | -0.061 | 0.038 | -0.144 | 0.109 | 0.014 | 0.034 | -0.068 | -0.016 | -0.007 | 0.019 | -0.017 | -0.053 | 0.003 | 0.049 | 0.039 | -0.061
MIEF1 (UniProt Q9NQG6) | 0.009 | 0.03 | 0.104 | 0.021 | 0.072 | 0.001 | 0.025 | -0.027 | -0.028 | -0.021 | 0.056 | -0.003 | -0.016 | -0.07 | -0.183 | -0.247 | -0.034 | -0.038 | -0.085 | 0.112
MIF (UniProt P14174) | 0.058 | 0.128 | 0.368 (active) | 0.033 | -0.07 | 0.034 | -0.037 | -0.069 | -0.057 | -0.029 | 0.017 | 0.039 | -0.014 | 0.071 | -0.119 | 0.052 | 0.04 | -0.043 | 0.201 | 0.133

From the supplement of paper PMC10849652
